Data on 70 compounds can be found in PubChem BioAssay AID493085 (Broad Institute, 2011).

Structures are written as SMILES. The campaign covered roughly 2,400 compounds. About 360 (15%) were called active. Not shown: some 5% with an inconclusive outcome.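 The calls were made as follows: active = falling-signal curve with half-maximal concentration at or below ten times the top tested dose; inconclusive = flat fit at 30 to 70% inhibition, or poor fit; inactive = signal rise, flat within 30%, or potency beyond limit.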 A selection follows. A call without a number means that no potency is given here. Potency and affinity values are given separately.

This test can be described thus: dox-induced RFP signal loss in R4-3T3 cells – cell-based, NIH3T3 R4, HSE-GFP and Tet-On RFP, cherry-pick, set 3, dose response (AID 493085).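 Also: cells heat shocked 2 h at 42 °C with doxycycline to induce reporters.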 To be noted: NIH3T3 R4 HSE-GFP/Tet-RFP reporter, fluorescence, 48 h; series mostly up to 19.5 µM.
For `CCOc1ccc(NC(=S)Nc2ccc(OC(F)(F)F)cc2)cc1`, the call was inactive.

In the case of `CSc1ccccc1NC(=O)C1=CC(c2ccc(C)cc2)=NS(=O)(=O)N1C`, the compound was called inactive. As for `Cc1[nH]c(=O)c(C#N)cc1-c1csc(-c2ccccc2)n1`, the compound was classed as inactive. The same measure for `COC(=O)CCC(=O)NNC(=O)c1cccc(Br)c1`: “inactive”; for `COc1ccccc1CCC(=O)OCC(=O)Nc1cccc(S(=O)(=O)N2CCOCC2)c1`: “inactive”. As to `CCOC(=O)C1=C(C)N(CCC(=O)O)C(=O)NC1c1ccccc1Cl` (stereo not given), the outcome was inactive. To `COc1ccc(/C=C(\C#N)C(=O)Nc2cc(C)c(Cl)cc2OC)cc1O` belongs “inactive”; to `CSc1nccn1C(=O)c1ccccc1[N+](=O)[O-]`, “inactive”.

Turning to `Cc1ccc(-n2cc(C(=O)c3ccccc3O)cn2)cc1`, the compound was called inactive. For the compound `O=C(CSc1nc2ccccc2s1)N/N=C/c1ccccc1C(=O)O`, the result was inactive. As for `CC(C)c1ccccc1-n1c(-c2cccnc2)n[nH]c1=S`, the outcome was inactive. In the case of `COc1ccccc1NC(=O)Cn1c(=O)c(N(C)C)c(N)n(C)c1=O`, the result was inactive. To `COCCn1c(=O)[nH]c2cc(C(=O)NC3CCCCCC3)ccc2c1=O` belongs “inactive”; to `COc1cccc(NC(=O)CCSc2nnc3scc(-c4ccccc4)n23)c1`, “inactive”. With `CCCC(NC(=O)COc1cc2c(c3oc(=O)cc(C)c13)CCC(C)(C)O2)C(=O)O` (stereo not given), the compound was called inactive. Turning to `CC(C(=O)NC1CC(C)(C)NC(C)(C)C1)c1ccc([N+](=O)[O-])cc1` (stereo not given), the call was inactive. Regarding `CC(=O)c1cccc(NC(=O)CN2C(=O)c3ccccc3C2=O)c1`, the compound was classed as inactive.

Take `CCOc1ccc(/C=N/NC(=O)c2ccc(Cn3cc([N+](=O)[O-])cn3)o2)cc1`: the outcome was inactive. With `NC(=S)N/N=C1\CC(n2nnnc2-c2ccccc2Cl)C2COC1O2` (stereo not given), the compound was called inactive. To `COc1ccc(/C=N/Nc2nc(C)cc(=O)[nH]2)cc1OC` belongs “inactive”; to `COc1ccc(-c2nc(CNS(=O)(=O)c3ccc(OC)c(OC)c3)cs2)cc1`, “inactive”.

Consider `Cc1cccc(N2CCN(Cc3nc(-c4ccccc4Cl)oc3C)CC2)n1`, for which the call was inactive.

As for `Oc1ccc(Br)cc1/C=N/Nc1ccccn1`, the result was inactive. Consider `O=C(N/N=C/c1ccccn1)c1ccc([N+](=O)[O-])cc1`, for which the compound was classed as inactive.

On to `CCOC(=O)C[n+]1c(C)csc1C`, for which the compound was called inactive. As for `CCOc1ccc(NC(=O)C(C)NS(=O)(=O)c2ccc(NC(C)=O)cc2)cc1` (stereo not given), the result was inactive. For the compound `Cc1ccc(Cn2c(Sc3ncccn3)nc3c2c(=O)[nH]c(=O)n3C)cc1`, the compound was classed as inactive.

Take `Cc1nccn1Cc1cccc2ccccc12`: the call was inactive. To `CC(=O)NCCNC(=O)c1ccc(CSc2nc3ccccc3s2)cc1` belongs “inactive”; to `Cc1cc(=O)[nH]c2c1c(=O)[nH]n2C1CC(C)N(C)CC1C` (stereo not given), “inactive”; to `C=CCOCCN(CCOCC=C)C1=NS(=O)(=O)c2ccccc21`, “inactive”.

For `Cc1cc(OCC(=O)NCCc2ccc(S(N)(=O)=O)cc2)c2c(C)cc(=O)oc2c1`, the result was inactive. `NS(=O)(=O)c1ccc(CCNCC#Cc2ccccc2)cc1`: the outcome was inactive.

Regarding `CCn1cc(C(=O)NCCCN2CC(C)CC(C)C2)c(=O)c2cc(S(=O)(=O)N(C)C)ccc21` (stereo not given), the compound was classed as inactive. `O=C(N1CCOCC1)C12CCC3CC(CC(C3)C1)C2`: the compound was called inactive. For the compound `CCCS(=O)(=O)c1cnc(C2COc3ccccc3O2)nc1N` (stereo not given), the result was inactive. For `C=CCn1c(C)nnc1SCC(=O)Nc1nc(C)c(C(=O)N(C)C)s1`, the compound was called inactive. Turning to `O=C1CC(N2CCCCC2)C(=O)N1c1ccccc1` (stereo not given), the result was inactive. For the compound `Cc1ccc(-n2nc3c(=O)n(CCCC(=O)N4CCC(C(N)=O)CC4)nc(C)c3c2C)cc1`, the call was inactive. Consider `O=S(=O)(Nc1ccc2c(c1)OCCO2)c1cccs1`, for which the call was inactive. For the compound `CC1C(=O)C(C)C(c2ccco2)NC1c1ccco1` (stereo not given), the compound was called inactive. Consider `Nc1nc2n(c1C(=O)c1ccccc1)CCC2`, for which the compound was classed as inactive. For `COc1ccc(N2CCN(CC(O)COCCOc3ccc(Br)cc3)CC2)cc1` (stereo not given), the compound was called inactive. Take `CC(C)(C)c1ccc(-c2nnc3sc(-c4ccccn4)nn23)cc1`: the outcome was inactive. Consider `Cn1c(C(=O)O)c(CC(=O)Nc2ccc3c(c2)OCCO3)c2ccccc21`, for which the result was inactive.

Turning to `CCCS(=O)(=O)N1CCCC(C(=O)N2CCC(Cc3ccccc3)CC2)C1` (stereo not given), the outcome was inactive. The same measure for `CC(=O)Nc1ccc(-c2nnn(CC(=O)Nc3ccc4c(c3)OCO4)n2)cc1Cl`: “inactive”.

For the compound `O=C1Cc2ccccc2C(=O)N1c1cccc(Cl)c1`, the compound was called inactive.

Turning to `CC(C)CNC(=O)C1CCN(Cc2ccc(OCc3ccccc3)cc2)CC1`, the compound was classed as inactive.

As to `CN(CC(=O)Nc1cccc(F)c1)CC(=O)Nc1cccc(S(N)(=O)=O)c1`, the outcome was inactive. On to `COc1cc(NC(=O)c2cc3cccc(OC)c3o2)cc(C(=O)Nc2cccc(C(F)(F)F)c2)c1`, for which the call was inactive. In the case of `COc1ccc(CN(C)C(=O)c2cc(S(=O)(=O)N3CCOCC3)ccc2N2CCCC2)cc1`, the call was inactive.

With `COc1ccc(S(=O)(=O)Nc2ccccc2C(=O)N2CCOCC2)cc1Cl`, the outcome was inactive. With `Cc1noc(NS(=O)(=O)c2ccc(N3Cc4ccccc4C3=O)cc2)c1C`, the outcome was inactive. The same measure for `CCCCN1C=CC(=C2C(=O)c3ccccc3C2=O)C=C1`: “inactive”. The same measure for `Fc1ccccc1NC(=S)Nc1ccc(CN2CCOCC2)cc1`: “inactive”. The same measure for `COC(=O)C1CCN(C(=O)c2sc3nc(-c4ccccc4)cn3c2C)CC1`: “inactive”. Consider `CCOC(=O)c1sc2nc3c(cc2c1N)COC(C(C)C)C3` (stereo not given), for which the call was inactive. The same measure for `CCCn1c(SCC(=O)c2c(C)[nH]c(C)c2C(=O)OCC)nc2ccccc21`: “inactive”. For `CCOC(=O)c1n[nH]c(=O)c2ccccc12`, the call was inactive. Consider `Cc1cccc(Nc2nc(-c3ccc4c(c3)OCCO4)cs2)c1`, for which the call was inactive. Take `COc1cccc(-n2nnc3c(=O)n(Cc4ccccc4Cl)cnc32)c1`: the outcome was inactive.

As for `Nc1nc(Cl)nc(N(c2ccccc2)c2ccccc2)n1`, the call was inactive. Regarding `CCOC(=O)Cn1c(CCC(=O)O)ccc1-c1ccc(F)cc1`, the call was inactive. To `O=S(=O)(Nc1ccncc1)c1ccc(Cl)cc1` belongs “inactive”; to `COc1ccc(S(=O)(=O)/C(C#N)=C/Nc2cccc(OC)c2)cc1`, “inactive”; to `NC(=O)c1nsc(C(=O)N(c2cccc(F)c2)C(C(=O)NC2CCCC2)c2ccco2)c1N` (stereo not given), “inactive”. The same measure for `COc1ccc(C(=O)N2CCN=C2SCc2cccnc2)cc1OC`: “inactive”. For the compound `CCN(C(=O)c1ccc2c(SCC(=O)O)c3c(nc2c1)CCC3)c1cc(Cl)ccc1OC`, the result was inactive. Take `CC(/C=N\NC(=O)c1cc(C)oc1C)=C\c1ccccc1`: the result was inactive.
